The results in this text go back to PubChem BioAssay (Tox21).

Each structure is given as a SMILES string. A number with no mark means an inactive call. Calls of active or inactive are those of the source. Calls come from the whole dose curve; as a rule, active = well fitted curve in the direction sought with a large enough effect in the repeat runs; inconclusive = weak or mixed curves; inactive = flat fitted curve, though single readings scatter.
% is set by controls: 0 for no effect and ±100 for the full control effect.

The assay in a line: qHTS assay to test for compound auto fluorescence at 590 nm (red) in HEK293 cell free culture (AID 720683). To be noted: cell-free medium autofluorescence, Ex540/Em590 red; series mostly up to 91.3 µM. From the text:
U.S. Tox21 Program National Center for Advancing Translational Sciences [NCATS] NIH Chemical Genomics Center [NCGC] U.S. Environmental Protection Agency [EPA] National Institutes of Environmental Health Sciences [NIEHS] National Toxicology Program [NTP] U.S. Food and Drug Administration [FDA] Tox21 Assay Overview: Compound auto fluorescence often interferes with screening of the compound library against various biological targets and signaling pathways. Some of these compounds may have fluorophoric properties. Such properties may interfere with the assay outputs resulting in false positives and/or negatives. To decrease such complications and ensure the compound activities are relevant in terms of biological response, the Tox21 10K compound library was screened for auto fluorescence. From the fluorophores used as reporter signals in our screening assays, the auto fluorescence equivalencies of compounds against three fluorophores have been evaluated: Triamterene, Fluorescein and Rose Bengal sodium for blue, green and red fluorescence, respectively. The fluorescence intensities were measured using Excitation/Emission wavelengths at 405/460nm, 485/535nm and 540/590nm for blue, green and red labels, respectively. This assay includes the red fluorescence data.
Tox21 Assay Protocol Summary: 5 uL of culture medium (DMEM containing 10% FBS) per well was dispensed into black wall/clear bottom 1536-well plates using a Multidrop Combi Dispenser (ThermoFisher Scientific, Waltham, MA). After 23 nL compound or DMSO vehicle was transferred into assay plate by a pintool work station (Kalypsys, San Diego, CA), fluorescence intensities in the assay plates were measured by an Envision (PerkinElmer, Shelton, CT) plate reader using three labels for measuring blue, green and red fluorescence at […] 460, 535 and 590nm respectively.
On the technique in general: Quantitative high-throughput screening tests each substance at several concentrations.
Turning to `CCCCCCCC(=O)Cl`, the outcome was inactive. On the same count and under the same terms, for `C[C@H](CN1CCOCC1)C(C(=O)N1CCCC1)(c1ccccc1)c1ccccc1` the value was “inactive”. On to `CCC(C(N)=O)N1CCCC1=O` (stereo not given), for which the result was inactive. Turning to `C=CCCC#N`, the result was inactive. The same measure, in the same setting: for `Nc1c(Cl)c(F)nc(OCC(=O)O)c1Cl` the value was “inactive”; for `Cc1ccc(S(=O)(=O)N[C@@H](CCCCN)C(=O)CCl)cc1`, “inactive”; for `CC[C@@H](CO)NC(=O)[C@@H]1C=C2c3cccc4[nH]cc(c34)C[C@H]2N(C)C1`, “inactive”.

Turning to `COC(=O)[C@@H](N)CCCN/C(N)=N/[N+](=O)[O-]`, the call was inactive.

Regarding `CCOC(=O)N(C)N=O`, the outcome was inactive. On the same count and under the same terms, for `O=C(O)CBr` the value was “inactive”; for `CCOP(=S)(OCC)Oc1ccc(Cl)cc1Cl`, “inactive”; for `c1cncc([C@@H]2CCCCN2)c1`, “inactive”.

As to `O=C1CCCCC1Cl` (stereo not given), the outcome was inactive. For `CCN[C@@H](C)Cc1ccccc1`, the molecule was called inactive.

Regarding `CC1NCCOC1c1ccccc1` (stereo not given), the result was inactive. On the same count and under the same terms, for `ClCOCCl` the value was “inactive”; for `O=C(Cl)C(Cl)(Cl)Cl`, “inactive”. On the same count and under the same terms, for `CCC(=O)c1ccc(Cl)cc1` the value was “inactive”.

In the case of `CNC(=O)Oc1ccccc1C(C)C`, the molecule was classed as inactive. As for `ClCCCCCCCl`, the molecule was called inactive. Same read-out and setting: for `CCOP(=S)(OCC)SCCl` the value was “inactive”; for `O=P(O)(O)c1ccccc1`, “inactive”.

On to `CN1C(=O)COc2c(C(=O)NC3CN4CCC3CC4)cc(Cl)cc21` (stereo not given), for which the molecule was classed as inactive. On the same count and under the same terms, the same measure for `[O-][Br+2]([O-])O`: “inactive”; for `CCSC(=O)Cl`: “inactive”; for `CCCOc1nn(C(=O)NS(=O)(=O)c2ccccc2C(=O)OC)c(=O)n1C`: “inactive”. Still for that read-out and setting: the same measure for `CCCC[N+](=O)[O-]`: “inactive”. As for `CC[C@H](O)C(C[C@H](C)N(C)C)(c1ccccc1)c1ccccc1`, the result was inactive.

Regarding `CN(C)CCc1c[nH]c2cccc(OP(=O)(O)O)c12`, the call was inactive. On to `CN(C)C(=O)Oc1cc(OC(=O)N(C)C)cc(C(O)CNC(C)(C)C)c1` (stereo not given), for which the fluorescence, % of fluorescent control was -0.0016% [at 18.6 µM].

On to `C=CC(=O)OCCN(C)C`, for which the molecule was classed as inactive. Turning to `Cl/C=C/CCl`, the result was inactive. Still for that read-out and setting: for `C[C@]12C=CC(=O)C=C1CC[C@@H]1[C@@H]2CC[C@@]2(C)[C@H]1CC[C@]2(C)O` the value was “inactive”; for `CCOC1Oc2ccc(OS(C)(=O)=O)cc2C1(C)C` (stereo not given), “inactive”. As for `O=C1C2CC=CCC2C(=O)N1SC(Cl)(Cl)Cl` (stereo not given), the molecule was called inactive. Take `NCC1(CC(=O)O)CCCCC1`: the fluorescence, % of fluorescent control is 0.0512% [at 18.6 µM].

As for `ClCC1CO1` (stereo not given), the result was inactive. The same measure, in the same setting: for `CC1N=C(N)OC1c1ccccc1` (stereo not given) the value was “inactive”.

As for `C#CC(C)(C)O`, the molecule was called inactive. For the molecule `Clc1cc2c(cc1Cl)Oc1cc(Cl)c(Cl)cc1O2`, the fluorescence, % of fluorescent control was 0.0291% [at 0.37 µM].
